Hits are enriched below; roughly 9.8% of the tested compounds scored in any of these assays.
HPGD inh: qHTS Assay for Inhibitors of HPGD (15-Hydroxyprostaglandin Dehydrogenase); 4.3% of 150,000 active; purified HPGD, NADH fluorescence kinetic, PGE2 substrate; 15-hydroxyprostaglandin dehydrogenase [NAD(+)] (Homo sapiens), P15428; Potency, µM, without a hit: top-dose activity change, negative = inhibition, most hits filed as inhibitors; further: potency means the concentration at half of the fitted maximal effect; on the % scale 0 is the no-effect control and ±100 the full control effect
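NADH formation kinetics: reaction with 30 uM PGE2 and 1 mM NAD+ (final), 20 nM enzyme, Tris-HCl pH 8 with Tween 20, after 15 min compound preincubation at room temperature. Fluorescence change, last versus first of five reads.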
CBFb RUNX1 block: qHTS Assay for Compounds Blocking the Interaction Between CBF-beta and RUNX1 for the Treatment of Acute Myeloid Leukemia; Runt-related transcription factor 1 (Homo sapiens) + Core-binding factor subunit beta …; AlphaScreen CBFb-His/RUNX1-biotin binding, biochemical; Potency, µM (top dose mostly 59.8 µM), for inactives: at the top dose activity, negative = inhibition, hits mostly inhibitors; 230,000 tested, under 10 active; AID 1477, 2009; active means well fitted curve in the direction sought with a large enough effect; inconclusive means small, poorly fitted or top-dose-only effect, or another doubt; inactive means no such curve, though single readings can be large; an effect the other way counts as inactive or inconclusive; further: % of control where 0% means no effect
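His-tagged CBF-beta and biotinylated RUNX1 (30 nM each) were premixed 20 min at room temperature, exposed to compound for 15 min, then given nickel-chelate and streptavidin AlphaScreen beads (50 ng each). After 90 min, AlphaScreen signal was read.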
HttQ103 aggreg: qHTS Multiplex Assay to Identify Dual Action Probes in a Cell Model of Huntington: Aggregate Formation (GFP). PC12 HttQ103-GFP aggregates, Acumen cytometry, 40 h. Potency, µM (highest dose often 46.1 µM), for inactives: at the top dose activity change, negative = inhibition, hits mostly inhibitors. 1.1% of 220,000 active. AID 1688, 2009; active means well fitted curve in the direction sought with a large enough effect; inconclusive means small, poorly fitted or top-dose-only effect, or another doubt; inactive means no such curve, though single readings can be large; an effect the other way counts as inactive or inconclusive; further: potency means the concentration at half of the fitted maximal effect; on the % scale 0 is the no-effect control and ±100 the full control effect; nearly all actives have a fitted effect of over 60% in size
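PC12 cells stably carrying ecdysone-inducible HTT exon 1 Q103–GFP were induced with tebufenozide (100 nM final) and treated with library compounds in titration. GFP aggregates in lysates were counted by laser scanning cytometry.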
HTT cytoprotect: qHTS Multiplex Assay to Identify Dual Action Probes in a Cell Model of Huntington: Cytoprotection (ATP); PC12 HTT-Q103 induced, cytoprotection, ATP luminescence, 40 h; 0.14% of 230,000 active; Potency, µM (doses to about 56.4 µM), for inactives: cytoprotection (ATP increase), hits mostly activators; active means well fitted curve in the direction sought with a large enough effect; inconclusive means small, poorly fitted or top-dose-only effect, or another doubt; inactive means no such curve, though single readings can be large; an effect the other way counts as inactive or inconclusive; further: potency means the concentration at half of the fitted maximal effect; % of control where 0% means no effect; nearly all actives have a fitted effect of over 45% in size
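Readout: ATPlite luminescence (ATP level). Model: stable PC12, inducible Htt exon1 Q103-GFP. Inducer: tebufenozide, 100 nM final. Compounds: dose series. No G418 in medium.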
ALDH1A1 block: qHTS Assay for Inhibitors of Aldehyde Dehydrogenase 1 (ALDH1A1) | Aldehyde dehydrogenase 1A1 (Homo sapiens), P00352 | Purified ALDH1A1, NADH fluorescence, propionaldehyde substrate | Potency, µM (top dose mostly 75.3 µM), for inactives: top-dose activity, negative = inhibition, hits mostly inhibitors | 7.3% of 220,000 active | AID 1030, 2008;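 further: potency means the concentration at half of the fitted maximal effect; plate controls were no enzyme wells and a reference inhibitor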
Target sequence (P00352 whole entry, looked up): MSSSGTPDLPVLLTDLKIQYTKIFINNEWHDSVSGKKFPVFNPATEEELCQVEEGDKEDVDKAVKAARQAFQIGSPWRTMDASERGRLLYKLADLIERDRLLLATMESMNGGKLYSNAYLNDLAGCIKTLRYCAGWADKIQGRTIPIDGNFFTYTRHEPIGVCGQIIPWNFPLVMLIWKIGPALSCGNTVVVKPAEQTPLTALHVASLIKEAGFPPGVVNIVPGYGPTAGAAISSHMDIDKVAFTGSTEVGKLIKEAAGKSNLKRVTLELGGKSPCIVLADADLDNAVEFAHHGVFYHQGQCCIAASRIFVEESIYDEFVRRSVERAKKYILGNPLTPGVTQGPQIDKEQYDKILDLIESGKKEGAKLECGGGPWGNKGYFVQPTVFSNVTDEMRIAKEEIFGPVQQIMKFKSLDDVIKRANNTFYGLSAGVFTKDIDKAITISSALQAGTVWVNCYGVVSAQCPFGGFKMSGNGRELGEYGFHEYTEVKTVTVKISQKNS
JMJD2E inh: qHTS Assay for Inhibitors of Human Jumonji Domain Containing 2E (JMJD2E) | Lysine-specific demethylase 4E (Homo sapiens), B2RXH2 | 1.6% of 230,000 active | AID 2147, 2009 | Potency, µM (highest dose often 57.1 µM), for inactives: at the top dose activity change, negative = inhibition, actives largely listed as inhibitors | JMJD2E catalytic domain, FDH-coupled NADH fluorescence (FDH is formaldehyde dehydrogenase);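 further: potency means the concentration at half of the fitted maximal effect; 0% = wells with enzyme and -100% = buffer wells without enzyme; nearly all actives have a fitted effect of over 50% in size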
* marks the source's active call; other numbers are inactive results; [ ] = remark or other dose. Unless noted, the call rests on the fitted dose curve; in most records, active means well fitted inhibition curve with a large enough effect (not every such curve was filed as active); inconclusive means small, poorly fitted or top-dose-only effect, or another doubt; inactive means no such curve, though single readings can be large or run the other way.

How did c1ccc2c(-c3nnc4n3CCCCC4)c[nH]c2c1 do in these assays?
HPGD inh: 25.1µM*; CBFb RUNX1 block: 4.0%; HttQ103 aggreg: inconclusive; HTT cytoprotect: -4.1%[10 µM]; ALDH1A1 block: -15.2%; JMJD2E inh: 0.1%

What do the screens show for `N[C@@H](CC1=CS(=O)(=O)c2ccc(Cl)cc21)C(=O)O`?
HPGD inh: -8.8%; HTT cytoprotect: 3.8%[10 µM]; ALDH1A1 block: -9.3%[13.5 µM]

How did c1ccc2sc(SCN(C3CCCCC3)C3CCCCC3)nc2c1 do in these assays?
HPGD inh: -11.9%; HTT cytoprotect: 0.6%[10 µM]; ALDH1A1 block: -19.0%[13.5 µM]

How did Brc1ccccc1-c1nnc(COc2cccc3cccnc23)o1 do in these assays?
HPGD inh: inconclusive; CBFb RUNX1 block: -6.1%; HttQ103 aggreg: -6.1%; HTT cytoprotect: -39.8%; ALDH1A1 block: inconclusive; JMJD2E inh: inconclusive

Results for S=c1nc[nH]c2nc[nH]c12 ?
HPGD inh: inconclusive; CBFb RUNX1 block: 11.0%; HTT cytoprotect: -144.9%; ALDH1A1 block: 7.94µM*; JMJD2E inh: 20µM*

How did c1ccc(Oc2ccc3ccccc3n2)cc1 do in these assays?
CBFb RUNX1 block: 15.2%; HttQ103 aggreg: -23.5%; HTT cytoprotect: -21.6%; ALDH1A1 block: 9.5%; JMJD2E inh: -5.1%

Results for COC(=O)CNC(=O)C1(C)C=CC2(CCCCC2)N1C(=O)OC (stereo not given) ?
HPGD inh: -17.6%; CBFb RUNX1 block: 0.2%; HTT cytoprotect: 13.8%; ALDH1A1 block: 2.7%; JMJD2E inh: -0.9%

What do the screens show for `COc1cc(NC(=O)C2CCCO2)c(OC)cc1NC(=O)c1ccccc1` (stereo not given)?
HPGD inh: -3.8%; CBFb RUNX1 block: -23.5%; HttQ103 aggreg: inconclusive; HTT cytoprotect: -3.3%; ALDH1A1 block: -7.1%; JMJD2E inh: 6.6%

How did O=C(OCC(=O)N1CCN(S(=O)(=O)c2ccc(Cl)cc2)CC1)c1ccc([N+](=O)[O-])o1 do in these assays?
CBFb RUNX1 block: -1.4%; HttQ103 aggreg: 30.1%; HTT cytoprotect: 23.7%[10 µM]; ALDH1A1 block: 25.1µM*; JMJD2E inh: 2.7%

Results for Cc1[nH]n(-c2ccccc2)c(=O)c1C(c1ccc(C(=O)O)cc1)c1c(C)[nH]n(-c2ccccc2)c1=O ?
HPGD inh: inconclusive; CBFb RUNX1 block: -3.4%; HttQ103 aggreg: -12.0%; ALDH1A1 block: inconclusive; JMJD2E inh: 0.4%

Results for NC(=O)c1nsnc1-c1ccccc1O ?
HPGD inh: -12.9%; CBFb RUNX1 block: inconclusive; HttQ103 aggreg: -1.0%; HTT cytoprotect: -1.9%[10 µM]; ALDH1A1 block: -6.0%; JMJD2E inh: -10.5%

Results for COc1ccc(CCNC(=O)COc2ccc(S(=O)(=O)N3CCCC3)cc2)cc1 ?
CBFb RUNX1 block: 2.7%; HttQ103 aggreg: 5.4%[9.22 µM]; HTT cytoprotect: 15.3%[10 µM]; ALDH1A1 block: 10µM*; JMJD2E inh: -6.7%

Results for N#CCCN1CCCc2cc(N=Nc3ccc(C(F)(F)F)cc3)ccc21 ?
HttQ103 aggreg: -29.5%[9.22 µM]; HTT cytoprotect: -9.3%[10 µM]; JMJD2E inh: -9.6%

How did CN1CCCN(C(=O)c2cc(-c3cccc4ccccc34)nc3ccccc23)CC1 do in these assays?
CBFb RUNX1 block: 12.0%; HttQ103 aggreg: 1.8%[9.22 µM]; HTT cytoprotect: -1.2%[10 µM]; JMJD2E inh: inconclusive

How did CCOC(=O)c1ccc[n+](C(C)C(=O)c2ccc(-c3ccccc3)cc2)c1 (stereo not given) do in these assays?
HPGD inh: -9.2%; CBFb RUNX1 block: 1.7%; HttQ103 aggreg: inconclusive; HTT cytoprotect: 6.3%[10 µM]; ALDH1A1 block: 5.62µM*; JMJD2E inh: -0.3%

Bioassay records from PubChem.
